The whole screen tested about 21,000 compounds, of which about 110 (0.52%) were called active.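 The calls were made as follows: active = most replicate scores above 10, or exactly half above 10 with mean activity above 10; inconclusive = mean activity below 10 while half the replicates exceed 10; inactive = most replicate scores below 10.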 The list comes from a sample in which actives are over-represented; it also holds similar structures and randomly drawn compounds.
assay: inducers of caspase activity in MEF A1-2A-BIM cells, primary screen, A1 inhibitor project, cell-based, CaspaseGlo luminescence (AID 2241); conditions: caspase-Glo luminescence, 3 h, active compounds read high, percent of clofoctol signal, DMSO as zero, concentration not given here;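 also: effector caspase 3 and 7 activity cleaving a DEVD luciferin substrate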

Row | Compound | caspase activation
1 | C/C=C1\CC(C)(CC)C(C#N)(C#N)C(N)=C1C#N (stereo not given) | -1.08% (inactive)
2 | c1ccc(CSc2ccc(-c3ccncc3)nn2)cc1 | 0.0365% (inactive)
3 | COc1cc(C=Nc2ccc(Cl)cc2)ccc1OC(=O)/C=C/c1cccs1 | -0.187% (inactive)
4 | O=S(=O)(NCc1ccc(-c2cccs2)cc1)c1cccs1 | 0.285% (inactive)
5 | FC(F)(F)c1ccnc(Oc2ccc(C3=NCCS3)cc2)c1 | -5.95% (inactive)
6 | CCOC(=O)c1cnc2cc(C(F)(F)F)ccc2c1N1CCCCCC1 | 0.00836% (inactive)
7 | COc1ccc(CN(C)C[C@@H]2Oc3ccc(NC(=O)Nc4cccc5ccccc45)cc3C(=O)N([C@H](C)CO)C[C@H]2C)cc1 | -0.083% (inactive)
8 | Cc1noc(C)c1NC(=O)N(C)C[C@@H]1Oc2ccc(NS(C)(=O)=O)cc2C(=O)N([C@H](C)CO)C[C@@H]1C | -0.083% (inactive)
9 | NC(=O)N1CCc2ccccc21 | 0.412% (inactive)
10 | CC1(C)CC(=O)C(C=NCc2cccnc2)=C(O)C1 | 1.24% (inactive)
11 | Cc1nc(C2COc3ccccc3O2)ncc1S(=O)(=O)c1ccc(Cl)cc1 (stereo not given) | -0.851% (inactive)
12 | COc1ccc(N/C(N)=N/c2nc(CSc3nc4ccccc4s3)cc(=O)[nH]2)cc1 | -0.646% (inactive)
13 | CCCCn1c2ccccc2c2nc3ccccc3nc21 | -1.06% (inactive)
14 | Cc1cccc(NC(=O)C2C3CC/C=C\CCC32)c1 (stereo not given) | 1.35% (inactive)
15 | Cc1cc(C)c(N=c2scc(C)n2Cc2ccccc2)c(C)c1 | 0.564% (inactive)
16 | CCN(CC)C(=S)SCc1nc(N)nc(Nc2ccccc2)n1 | 0.133% (inactive)
17 | C[C@H]1O[C@@H](O[C@H]2[C@@H](O)C[C@H](O[C@H]3[C@@H](O)C[C@H](O[C@H]4CC[C@]5(C)C6C[C@@H](O)[C@]7(C)[C@@H](C8=CC(=O)OC8)CC[C@]7(O)C6CC[C@@H]5C4)O[C@@H]3C)O[C@@H]2C)C[C@H](O)[C@@H]1O (stereo not given in full) | 0.786% (inactive)
18 | CCN(CCCn1c(=S)[nH]c2cc3c(cc2c1=O)OCO3)c1cccc(C)c1 | 0.124% (inactive)
19 | CCC(=O)Nc1ccccc1C(=O)Nc1ccccc1 | 0.303% (inactive)
20 | COc1ccc(NC(=O)N(C)C[C@H]2Oc3ccc(NS(=O)(=O)c4ccc(F)cc4)cc3C(=O)N([C@@H](C)CO)C[C@@H]2C)cc1 | -0.29% (inactive)
21 | Cc1ccccc1-n1c(-c2ccc(Br)cc2)n[nH]c1=S | -0.035% (inactive)
22 | CCCNC(=O)c1ccc2c(c1)N(Cc1ccc(F)cc1)CCS2 | -0.988% (inactive)
23 | Cc1cc(C)n(CCc2nc3c4ccccc4n(Cc4ccc(Cl)cc4)c(=O)n3n2)n1 | -0.449% (inactive)
24 | Cc1cc(-c2cccs2)c2c(N)c(C(=O)c3ccccc3)sc2n1 | 1.1% (inactive)
25 | CCOC(=O)c1cc(CC)sc1/N=C/C1C(=O)c2ccccc2C1=O | 0.959% (inactive)
26 | CCC(=O)c1ccc(OC(=O)C2c3ccccc3Oc3ccccc32)cc1 | -0.0959% (inactive)
27 | CC1CCN(C(=O)Cn2cnc3c(cnn3-c3ccccc3)c2=O)CC1 | -0.191% (inactive)

Row | Compound | caspase activation
28 | OC(c1nc2ccccc2[nH]1)C(O)C(O)C(O)c1nc2ccccc2[nH]1 (stereo not given) | 0.0552% (inactive)
29 | CCN1C(=O)c2ccccc2Sc2ccc(NC(=O)N3CCc4ccccc43)cc21 | -0.754% (inactive)
30 | COc1ccc(S(=O)(=O)N(C)C[C@H]2Oc3ccc(NC(=O)Nc4c(C)noc4C)cc3C(=O)N([C@H](C)CO)C[C@H]2C)cc1 | -0.141% (inactive)
31 | CCOc1ccc2c(c1)sc(=NC(=O)c1cc3ccccc3cc1OC)n2C | 1.85% (inactive)
32 | CC(C)CC1NC(=O)N(c2ccccc2)C1=O (stereo not given) | 0.301% (inactive)
33 | CC1CCC(C(C)C)C(=O)/C1=C\c1ccc(NC(=O)CCC(=O)O)cc1 (stereo not given) | -1.52% (inactive)
34 | O=C(Cc1ccccc1)N1CCCc2ccccc21 | 1.12% (inactive)
35 | C=CCn1c(SCc2nnc(SCC(=O)c3ccc(Cl)cc3)o2)nnc1-c1ccccc1 | 0.865% (inactive)
36 | CCOC(=O)c1cc(=O)c2ccc(OCc3ccccc3)cc2o1 | -1.74% (inactive)
37 | O=C(CNC(=S)N(Cc1ccccc1)Cc1ccccc1F)N1CCCC1 | 0.68% (inactive)
38 | Cc1cccc(N2CCN(C(=O)CCn3c(=S)[nH]c4cc5c(cc4c3=O)OCO5)CC2)c1C | -1.1% (inactive)
39 | O=C(/C=C/c1ccccc1)c1ccc(O[C@@H]2O[C@H](CO)[C@@H](O)[C@H](O)[C@H]2O)cc1O | -0.127% (inactive)
40 | CN(C)c1ccc(/C=C(\C#N)S(=O)(=O)c2ccccc2)cc1C#N | 0.997% (inactive)
41 | c1ccc(-c2nc3ccccc3o2)cc1 | -5.88% (inactive)
42 | C[C@@H]1CN([C@H](C)CO)C(=O)c2cc(NS(=O)(=O)c3ccc(F)cc3)ccc2O[C@@H]1CN(C)C(=O)Nc1cccc2ccccc12 | -0.274% (inactive)
43 | CCCOc1ccc(Oc2nc(N(C)C)nc(N(C)C)n2)nn1 | 0.458% (inactive)
44 | COc1ccc(CN(C)C[C@@H]2Oc3ccc(NC(=O)NC(C)C)cc3C(=O)N([C@@H](C)CO)C[C@H]2C)cc1 | -0.804% (inactive)
45 | CC(=O)Nc1ccc(N=Cc2ccc(N3CCOCC3)cc2)cc1 | -0.682% (inactive)
46 | C[C@@H]1CN([C@H](C)CO)C(=O)c2cc(NC(=O)Cc3ccccc3)ccc2O[C@H]1CN(C)S(=O)(=O)c1cn(C)cn1 | 0.269% (inactive)
47 | O=C(CC1N=C2c3ccccc3N=C(SCc3ccccc3F)N2C1=O)NC1CCCCC1 (stereo not given) | -0.498% (inactive)
48 | COc1ccc(OC(=O)c2csc(Cc3c(Cl)cccc3Cl)n2)cc1 | 1.94% (inactive)
49 | CCc1nnc(NC(=O)c2cc(S(=O)(=O)N3CCc4ccccc43)cn2C)s1 | 1.26% (inactive)
50 | C=CCn1c2ccccc2c2nnc(SCCCC(=O)c3ccc(F)cc3)nc21 | -0.988% (inactive)
51 | CC(C)NC(=O)N(C)C[C@H]1Oc2ccc(N(C)C)cc2C(=O)N([C@@H](C)CO)C[C@H]1C | 0.193% (inactive)
52 | CCn1c(=O)c2c(n3c(SCC(N)=O)nnc13)-c1ccccc1CC21CCCCC1 | 1.18% (inactive)
53 | CCN1C(=O)c2cccc3c(NC(=S)NC(=O)c4ccccc4)ccc1c23 | 11.5% (active)
54 | Cc1ccc(S(=O)(=O)Nc2ccc3c(c2)C(=O)N([C@@H](C)CO)C[C@@H](C)[C@@H](CN(C)Cc2ccncc2)O3)cc1 | 0.309% (inactive)

Row | Compound | caspase activation
55 | COc1ccc(-c2nn(C)c3ccccc23)cc1 | -6.81% (inactive)
56 | O=c1c2ccccc2nc(SCc2cccc(F)c2)n1C1CC1 | -0.676% (inactive)
57 | O=C(c1nc2ncccn2n1)N(Cc1ccccc1)Cc1ccccc1 | -0.322% (inactive)
58 | COc1ccc(S(=O)(=O)Nc2ccc3c(c2)C(=O)N([C@@H](C)CO)C[C@H](C)[C@H](CN(C)Cc2ccc(C(=O)O)cc2)O3)cc1 | 0.618% (inactive)
59 | CC(=C\c1ccccc1)/C(C)=N/O | 0.142% (inactive)
60 | O=C1CC(c2ccccc2)C(=O)N1c1ccc(F)cc1 (stereo not given) | 0.129% (inactive)
61 | CC1(C)CC(=O)C=C(Nc2ccccc2)C1 | 0.527% (inactive)
62 | CC1CCN(S(=O)(=O)c2ccc3nc(-c4ccccn4)cc(C(=O)NC4CCCC4)c3c2)CC1 | -1.16% (inactive)
63 | CC(=O)N1N=C(c2ccccc2)OC1c1cccnc1 (stereo not given) | -0.213% (inactive)
64 | Cc1ccc(S(=O)(=O)N(CC(=O)Nc2cccnc2)c2cc(C)cc(C)c2)cc1 | 0.203% (inactive)
65 | CCCCn1c2nc3ccccc3nc2c2c(N)ncnc21 | -0.174% (inactive)
66 | C[C@@H]1CN([C@@H](C)CO)C(=O)c2cc(NS(=O)(=O)c3ccccc3)ccc2O[C@H]1CN(C)S(=O)(=O)c1ccc(Cl)cc1 | 0.207% (inactive)
67 | CC(=O)Oc1ccc(C2OCC3C(C)C=C(C)C2C3C)cc1 (stereo not given) | 0.946% (inactive)
68 | O=C(NCc1ccc2c(c1)OCO2)C12CC3CC(CC(C3)C1)C2 | 0.545% (inactive)
69 | Cc1ccccc1N(C)S(=O)(=O)c1ccc2[nH]cc(C(=O)NCCC(C)C)c(=O)c2c1 | 0.114% (inactive)
70 | CCOC(=O)c1c(C)n(O)c2ccc3nonc3c12 | -0.716% (inactive)
71 | CN(c1ncnc2c1cnn2-c1ccc(Cl)cc1)C1CCCCC1 | -2.01% (inactive)
72 | S=C(Nc1cccc(Cl)c1)NC1CCSc2ccc(Cl)cc21 (stereo not given) | 1.82% (inactive)
73 | CCSC1=C(C#N)C(=O)NCS1 | 0.116% (inactive)
74 | C[C@H](CO)N1C[C@H](C)[C@H](CN(C)S(=O)(=O)c2cn(C)cn2)Oc2ccc(NS(=O)(=O)c3ccccc3)cc2C1=O | 0.0901% (inactive)
75 | O=C(NCc1ccc2c(c1)OCO2)c1sc(=S)n2c1[nH]c(=O)c1ccccc12 | -0.669% (inactive)
76 | Cc1noc(C)c1NC(=O)Nc1ccc2c(c1)C(=O)N([C@@H](C)CO)C[C@@H](C)[C@H](CN(C)Cc1ccc(C(F)(F)F)cc1)O2 | -0.666% (inactive)
77 | C[C@@H]1CN([C@@H](C)CO)C(=O)c2cc(NC(=O)Cc3ccccc3)ccc2O[C@@H]1CN(C)S(=O)(=O)c1ccccc1 | 0.193% (inactive)
78 | Fc1cc(F)cc(NC(=S)NCCN(C2CCCCC2)C2CCCC2)c1 | -0.0874% (inactive)
79 | O=C(Nc1ccc(Cl)cc1)Nc1ccc(N2CCN(c3ncccc3C(F)(F)F)CC2)nc1 | -0.335% (inactive)
80 | O=C(CC1SC(=NC2CC3C=CC2C3)NC1=O)Nc1ccccc1Cl (stereo not given) | 0.103% (inactive)

From PubChem BioAssay AID2241 (Broad Institute, 2010)
